From PubChem BioAssay (NCI)
About 79,000 compounds went through this panel and 15% of them were active in at least one assay; those are over-represented in the sample as a whole. Activity calls are given as the source filed them. Rule as the data show it: active = growth inhibition above about 70%; inactive = the rest.

Legend:
[1] = NCI Yeast Anticancer Drug Screen. Data for the rad52 strain (AID 147);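 also: 0% = growth of vehicle-treated control cultures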; details: S. cerevisiae rad52 mutant growth inhibition, hits give high values
Outline: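 DNA repair-defective yeast; compound exposure; growth scored against vehicle controls.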

[2] = NCI Yeast Anticancer Drug Screen. Data for the wt1 strain (AID 149);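 also: 0% = growth of vehicle-treated wt1 cultures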; details: S. cerevisiae wt1 strain (SPY 50644) growth inhibition, hits give high values
Outline: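 Growth inhibition read against vehicle controls after compound exposure of the wt1 yeast strain.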

[3] = NCI Yeast Anticancer Drug Screen. Data for the rad50EPP+ strain (AID 151);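 also: 0% = growth of vehicle-treated control cultures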; details: S. cerevisiae rad50 mutant strain, hits give high values
Outline: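 rad50EPP+ yeast treated with test compounds. Readout: growth vs vehicle control.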

[4] = NCI Yeast Anticancer Drug Screen. Data for the mgt1 strain (AID 153); details: S. cerevisiae mgt1 mutant growth inhibition, hits give high values
Outline: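 Growth inhibition relative to vehicle controls was scored for the mgt1 yeast strain after compound exposure.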

[5] = NCI Yeast Anticancer Drug Screen. Data for the rad50 strain (AID 155);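 also: 0% = growth of vehicle-only cultures of the same strain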; details: S. cerevisiae rad50 strain growth inhibition, hits give high values
Outline: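 Readout: growth inhibition relative to vehicle-treated cultures. Compound exposure was carried out in a genetically defined yeast strain deficient in DNA damage repair.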

[6] = NCI Yeast Anticancer Drug Screen. Data for the mec2-1 strain (AID 157); details: S. cerevisiae mec2-1 strain, hits give high values
Outline: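 Growth inhibition is read against vehicle-treated controls after compound exposure of the mec2-1 yeast strain, which is defective in DNA damage repair or cell cycle control.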

[7] = NCI Yeast Anticancer Drug Screen. Data for the sgs1 mgt1 strain (AID 161);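 also: 0% = growth of cultures given vehicle only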; details: S. cerevisiae sgs1 mgt1 strain, hits give high values
Outline: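 Growth of a repair-deficient yeast mutant was monitored after compound treatment and expressed as inhibition relative to vehicle-treated cultures.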

[8] = NCI Yeast Anticancer Drug Screen. Data for the cln2 rad14 strain (AID 165);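 also: 0% = growth equal to vehicle treated cultures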; details: S. cerevisiae cln2 rad14 strain, hits give high values
Outline: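 Growth inhibition, relative to vehicle-treated controls, is the read-out. The test organism is a yeast strain with defined genetic alterations, cln2 rad14.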

[9] = NCI Yeast Anticancer Drug Screen. Data for the bub3 strain (AID 167); details: S. cerevisiae bub3 mutant strain, hits give high values
Outline: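 Readout: yeast growth inhibition, expressed relative to vehicle-only wells. The test organism is a mutant strain from a panel with lesions in DNA repair or checkpoint genes.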

[10] = NCI Yeast Anticancer Drug Screen. Data for the wt2 strain (AID 169);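 also: 0% = growth of vehicle-treated yeast cultures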; details: S. cerevisiae wt2 strain growth inhibition, hits give high values
Outline: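 Compound exposure of yeast; growth compared with vehicle controls; inhibition reported.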

[11] = NCI Yeast Anticancer Drug Screen. Data for the mlh1 strain (AID 171);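 also: 0% = growth of vehicle-treated control cultures of the same strain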; details: S. cerevisiae mlh1 strain growth inhibition, hits give high values
Outline: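 Compounds are applied to a genetically altered yeast strain, and its growth is compared with that of vehicle-treated cultures to give percent inhibition.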

[12] = NCI Yeast Anticancer Drug Screen. Data for the sgs1 strain (AID 173);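 also: 0% = growth of vehicle-only control cultures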; details: S. cerevisiae sgs1 mutant, hits give high values
Outline: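 Compounds applied to genetically altered yeast; growth compared with vehicle-treated cultures to give % inhibition.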

[13] = NCI Yeast Anticancer Drug Screen. Data for the mlh1 rad18 strain (AID 175); details: S. cerevisiae mlh1 rad18 strain growth inhibition, hits give high values
Outline: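 Cells of a genetically altered yeast strain, deficient in DNA damage repair, were treated with compound. Their growth was then compared with that of vehicle-treated cultures to give inhibition.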

[14] = NCI Yeast Anticancer Drug Screen. Data for the rad18 strain (AID 177); details: S. cerevisiae rad18 mutant growth inhibition, hits give high values
Outline: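 Compounds are applied to a repair-deficient yeast strain, and growth is compared with that of vehicle-treated cultures to give percent inhibition.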

[15] = at 5.0 µM (retest, dose inferred, filed as 0.5)
[16] = at 50.0 µM (retest, dose inferred, filed as 5.0)

Measured: growth inhibition

CCOP(=O)(OCC)/C(C#N)=C\c1cccc2ccccc12
inactive: [1]; at 1.2 µM -2% | [1]; at 3.7 µM -1% | [1]; at 11.0 µM 12% | [2]; at 1.2 µM 2% | [2]; at 3.7 µM 8% | [2]; at 11.0 µM 6% | [3]; at 1.2 µM 8% | [3]; at 3.7 µM 10% | [3]; at 11.0 µM 3% | [3]; at 33.0 µM 22% | [3]; at 100.0 µM 41% | [4]; at 1.2 µM -6% | [4]; at 3.7 µM -10% | [4]; at 11.0 µM -21% | [5]; at 1.2 µM -4% | [5]; at 3.7 µM 1% | [5]; [15] 14% | [5]; at 11.0 µM 22% | [6]; at 1.2 µM 4% | [6]; at 3.7 µM 16% | [6]; [15] -19% | [6]; at 11.0 µM 15% | [7]; [15] 53% | [8]; [15] 12% | [9]; at 1.2 µM -29% | [9]; at 3.7 µM -13% | [9]; [15] -3% | [9]; at 11.0 µM -41% | [10]; at 1.2 µM -6% | [10]; at 3.7 µM -2% | [10]; at 11.0 µM 2% | [11]; at 1.2 µM 11% | [11]; at 3.7 µM 10% | [11]; at 11.0 µM 17% | [12]; at 1.2 µM 22% | [12]; at 3.7 µM 23% | [12]; at 11.0 µM 43% | [13]; [15] -13% | [14]; at 1.2 µM 15% | [14]; at 3.7 µM 21% | [14]; at 11.0 µM 47%
active: [1]; at 33.0 µM 92% | [1]; at 100.0 µM 97% | [2]; at 33.0 µM 87% | [2]; at 100.0 µM 98% | [4]; at 33.0 µM 84% | [4]; at 100.0 µM 98% | [5]; at 33.0 µM 92% | [5]; [16] 90% | [5]; at 50.0 µM 85.7% | [5]; at 100.0 µM 98% | [6]; at 33.0 µM 85% | [6]; [16] 93% | [6]; at 50.0 µM 88.2% | [6]; at 100.0 µM 98% | [7]; [16] 90% | [7]; at 50.0 µM 89.2% | [8]; [16] 93% | [8]; at 50.0 µM 88.8% | [9]; at 33.0 µM 83% | [9]; [16] 95% | [9]; at 50.0 µM 89.2% | [9]; at 100.0 µM 97% | [10]; at 33.0 µM 82% | [10]; at 100.0 µM 98% | [11]; at 33.0 µM 89% | [11]; at 100.0 µM 98% | [12]; at 33.0 µM 93% | [12]; at 100.0 µM 99% | [13]; [16] 95% | [13]; at 50.0 µM 86.2% | [14]; at 33.0 µM 95% | [14]; at 100.0 µM 98%
